# Legend:
# Assay in all cases: DAPPL (digital affinity profiling via proximity ligation, sequencing); 10 mM Tris-HCl pH 7.5, 50 mM NaCl, 1 mM DTT, 4% glycerol, room temperature, 30 min; GST-TFs on glutathione beads, 16-mer random dsDNA library, 0.1% formaldehyde crosslink after washing; high values mean tight binding
# FEV = target: T1, FEV (Homo sapiens, UniProt Q99581 1-238); conditions: protein: recombinant; tags: N-terminal GST; dsDNA, one strand shown
# T1 sequence: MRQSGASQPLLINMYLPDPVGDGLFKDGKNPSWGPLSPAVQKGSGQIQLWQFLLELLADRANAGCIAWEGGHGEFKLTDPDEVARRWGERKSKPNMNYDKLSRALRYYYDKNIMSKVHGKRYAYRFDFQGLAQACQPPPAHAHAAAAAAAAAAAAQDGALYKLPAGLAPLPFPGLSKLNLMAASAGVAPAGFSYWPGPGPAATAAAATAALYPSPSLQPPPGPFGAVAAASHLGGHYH
# Method in brief: (§1)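 The binding signal reported is, for every hexamer, its read frequency for a factor over its read frequency for the tag-only sample. Reads came from pools of yeast-expressed, GST-fused human transcription factors on glutathione beads, barcoded with DNA and mixed with that sample, which were incubated with 200 nmole of a random double-stranded 16-mer DNA library in Tris/NaCl/DTT/glycerol buffer at room temperature for 30 min. After washing, the pools were crosslinked with 0.1% formaldehyde, proximity-ligated with BsaI/T4 ligase for 1 h at 37 °C, PCR-amplified and sequenced on an Illumina NextSeq500.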
# ETV5 = ETV5 (Homo sapiens, UniProt P41161 1-510); conditions: protein: recombinant; tags: N-terminal GST; dsDNA, one strand shown
# ETV5, sequence (P41161 whole entry): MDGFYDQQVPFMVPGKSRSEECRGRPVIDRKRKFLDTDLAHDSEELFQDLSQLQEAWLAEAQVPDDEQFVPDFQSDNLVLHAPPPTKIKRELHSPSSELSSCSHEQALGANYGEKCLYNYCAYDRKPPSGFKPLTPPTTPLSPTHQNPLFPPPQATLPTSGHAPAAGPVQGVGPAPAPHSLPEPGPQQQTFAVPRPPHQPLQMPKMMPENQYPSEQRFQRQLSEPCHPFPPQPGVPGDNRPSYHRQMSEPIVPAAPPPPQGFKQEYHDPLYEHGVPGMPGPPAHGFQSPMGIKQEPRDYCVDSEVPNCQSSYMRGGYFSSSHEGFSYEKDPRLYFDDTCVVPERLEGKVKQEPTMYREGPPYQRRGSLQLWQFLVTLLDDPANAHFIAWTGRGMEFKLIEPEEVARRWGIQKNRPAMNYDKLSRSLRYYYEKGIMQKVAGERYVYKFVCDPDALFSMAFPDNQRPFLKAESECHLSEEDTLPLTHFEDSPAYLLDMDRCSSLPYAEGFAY
# Method in brief: as §1
# HSF1 = HSF1 (Homo sapiens, UniProt Q00613 1-529); conditions: protein: recombinant; tags: N-terminal GST; chain copies: 3; dsDNA, one strand shown
# HSF1, sequence (Q00613 whole entry): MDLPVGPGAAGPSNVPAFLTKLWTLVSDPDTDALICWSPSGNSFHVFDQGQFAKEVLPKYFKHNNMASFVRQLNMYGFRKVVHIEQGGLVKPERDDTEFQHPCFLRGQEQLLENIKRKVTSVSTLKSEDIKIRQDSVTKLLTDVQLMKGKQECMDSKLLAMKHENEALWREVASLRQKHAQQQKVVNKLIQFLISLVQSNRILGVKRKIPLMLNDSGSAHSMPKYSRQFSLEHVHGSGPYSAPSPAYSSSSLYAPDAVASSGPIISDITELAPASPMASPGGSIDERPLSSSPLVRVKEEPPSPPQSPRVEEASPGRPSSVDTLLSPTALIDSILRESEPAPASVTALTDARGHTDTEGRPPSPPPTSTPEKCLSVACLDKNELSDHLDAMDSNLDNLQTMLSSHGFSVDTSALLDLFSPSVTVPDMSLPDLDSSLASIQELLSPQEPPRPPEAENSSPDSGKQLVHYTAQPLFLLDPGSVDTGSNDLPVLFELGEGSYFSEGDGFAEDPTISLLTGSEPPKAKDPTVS
# Method in brief: as §1
# SPIC = target: T2, SPIC (Homo sapiens, UniProt Q8N5J4 1-248); conditions: protein: recombinant; tags: N-terminal GST; dsDNA, one strand shown
# T2 sequence: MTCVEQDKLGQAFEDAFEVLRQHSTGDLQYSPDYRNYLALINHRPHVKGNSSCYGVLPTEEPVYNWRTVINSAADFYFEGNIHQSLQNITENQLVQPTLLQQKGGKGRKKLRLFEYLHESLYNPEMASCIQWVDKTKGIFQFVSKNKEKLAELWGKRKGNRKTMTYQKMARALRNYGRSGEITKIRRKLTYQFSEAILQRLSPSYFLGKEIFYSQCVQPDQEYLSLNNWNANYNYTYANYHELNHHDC
# Method in brief: as §1
# ELF4 = ELF4 (Homo sapiens, UniProt Q99607 1-663); conditions: protein: recombinant; tags: N-terminal GST; dsDNA, one strand shown
# ELF4, sequence (Q99607 whole entry): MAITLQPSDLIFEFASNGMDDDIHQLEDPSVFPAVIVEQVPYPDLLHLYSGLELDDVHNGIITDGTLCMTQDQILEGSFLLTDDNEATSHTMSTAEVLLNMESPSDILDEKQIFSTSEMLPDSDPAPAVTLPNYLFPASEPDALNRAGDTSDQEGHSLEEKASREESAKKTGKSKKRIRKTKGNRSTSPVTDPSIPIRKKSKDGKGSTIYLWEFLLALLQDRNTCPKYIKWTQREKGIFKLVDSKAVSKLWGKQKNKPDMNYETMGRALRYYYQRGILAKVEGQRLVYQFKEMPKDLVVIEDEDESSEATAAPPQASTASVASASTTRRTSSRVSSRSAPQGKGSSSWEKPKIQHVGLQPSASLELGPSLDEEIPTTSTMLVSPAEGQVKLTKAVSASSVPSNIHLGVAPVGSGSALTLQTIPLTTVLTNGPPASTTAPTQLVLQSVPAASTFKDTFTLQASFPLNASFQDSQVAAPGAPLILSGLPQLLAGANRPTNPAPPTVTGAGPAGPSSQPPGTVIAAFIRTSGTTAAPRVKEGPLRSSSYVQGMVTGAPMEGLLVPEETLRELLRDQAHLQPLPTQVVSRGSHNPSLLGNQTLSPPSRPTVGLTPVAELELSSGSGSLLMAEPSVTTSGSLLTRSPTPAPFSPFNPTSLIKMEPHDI
# Method in brief: as §1
# ELK4 = target: T3, ELK4 (Homo sapiens, UniProt P28324-2 1-405); conditions: protein: recombinant; tags: N-terminal GST; dsDNA, one strand shown
# T3 sequence: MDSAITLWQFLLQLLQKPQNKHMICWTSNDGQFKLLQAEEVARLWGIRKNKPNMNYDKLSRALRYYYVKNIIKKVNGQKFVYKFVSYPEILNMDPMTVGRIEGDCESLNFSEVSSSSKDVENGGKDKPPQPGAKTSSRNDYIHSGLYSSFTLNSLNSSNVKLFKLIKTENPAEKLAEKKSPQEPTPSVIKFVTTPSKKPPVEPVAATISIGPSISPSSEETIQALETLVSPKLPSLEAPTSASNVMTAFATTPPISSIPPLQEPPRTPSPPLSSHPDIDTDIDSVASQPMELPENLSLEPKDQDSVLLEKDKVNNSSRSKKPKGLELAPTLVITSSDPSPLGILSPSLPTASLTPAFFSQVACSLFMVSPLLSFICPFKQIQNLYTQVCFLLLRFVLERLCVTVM
# Method in brief: as §1
# ETV2 = target: T4, ETV2 (Homo sapiens, UniProt O00321 1-342); conditions: protein: recombinant; tags: N-terminal GST; dsDNA, one strand shown
# T4 sequence: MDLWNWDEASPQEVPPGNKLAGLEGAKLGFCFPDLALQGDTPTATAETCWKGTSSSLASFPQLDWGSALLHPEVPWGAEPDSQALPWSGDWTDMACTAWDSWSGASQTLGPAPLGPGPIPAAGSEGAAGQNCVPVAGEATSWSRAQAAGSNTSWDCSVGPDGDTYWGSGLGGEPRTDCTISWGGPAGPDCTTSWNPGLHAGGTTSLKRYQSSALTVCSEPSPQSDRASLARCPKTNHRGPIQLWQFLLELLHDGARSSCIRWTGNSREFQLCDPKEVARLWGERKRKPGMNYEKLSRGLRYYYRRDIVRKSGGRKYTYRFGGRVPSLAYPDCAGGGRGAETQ
# Method in brief: as §1
# ELF3 = target: T5, ELF3 (Homo sapiens, UniProt P78545 1-371); conditions: protein: recombinant; tags: N-terminal GST; dsDNA, one strand shown
# T5 sequence: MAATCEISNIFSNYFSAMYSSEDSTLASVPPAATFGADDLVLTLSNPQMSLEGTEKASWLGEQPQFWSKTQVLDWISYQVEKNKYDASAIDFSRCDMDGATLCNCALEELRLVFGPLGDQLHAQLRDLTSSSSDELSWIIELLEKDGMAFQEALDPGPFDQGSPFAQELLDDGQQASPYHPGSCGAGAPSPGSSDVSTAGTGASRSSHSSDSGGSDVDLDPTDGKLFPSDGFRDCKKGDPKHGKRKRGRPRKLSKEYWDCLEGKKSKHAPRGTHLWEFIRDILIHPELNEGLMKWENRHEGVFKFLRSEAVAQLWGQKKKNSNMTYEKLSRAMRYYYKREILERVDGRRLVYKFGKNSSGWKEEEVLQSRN
# Method in brief: as §1
# ETV1 = ETV1 (Homo sapiens, UniProt P50549 1-477); conditions: protein: recombinant; tags: N-terminal GST; dsDNA, one strand shown
# ETV1, sequence (P50549 whole entry): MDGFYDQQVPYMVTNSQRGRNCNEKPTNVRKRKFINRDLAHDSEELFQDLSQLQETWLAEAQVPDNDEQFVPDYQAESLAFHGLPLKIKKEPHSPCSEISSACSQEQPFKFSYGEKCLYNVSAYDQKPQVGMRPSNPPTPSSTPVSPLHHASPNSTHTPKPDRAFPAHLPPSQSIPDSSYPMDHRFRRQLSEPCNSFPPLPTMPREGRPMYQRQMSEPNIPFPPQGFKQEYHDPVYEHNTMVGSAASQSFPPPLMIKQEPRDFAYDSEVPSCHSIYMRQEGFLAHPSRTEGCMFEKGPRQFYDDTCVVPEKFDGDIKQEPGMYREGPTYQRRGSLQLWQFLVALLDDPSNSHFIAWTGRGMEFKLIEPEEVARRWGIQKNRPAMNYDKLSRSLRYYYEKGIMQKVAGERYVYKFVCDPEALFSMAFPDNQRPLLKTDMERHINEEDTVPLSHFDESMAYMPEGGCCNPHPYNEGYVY
# Method in brief: as §1
# ERF = target: T6, ERF (Homo sapiens, UniProt P50548 1-548); conditions: protein: recombinant; tags: N-terminal GST; dsDNA, one strand shown
# T6 sequence: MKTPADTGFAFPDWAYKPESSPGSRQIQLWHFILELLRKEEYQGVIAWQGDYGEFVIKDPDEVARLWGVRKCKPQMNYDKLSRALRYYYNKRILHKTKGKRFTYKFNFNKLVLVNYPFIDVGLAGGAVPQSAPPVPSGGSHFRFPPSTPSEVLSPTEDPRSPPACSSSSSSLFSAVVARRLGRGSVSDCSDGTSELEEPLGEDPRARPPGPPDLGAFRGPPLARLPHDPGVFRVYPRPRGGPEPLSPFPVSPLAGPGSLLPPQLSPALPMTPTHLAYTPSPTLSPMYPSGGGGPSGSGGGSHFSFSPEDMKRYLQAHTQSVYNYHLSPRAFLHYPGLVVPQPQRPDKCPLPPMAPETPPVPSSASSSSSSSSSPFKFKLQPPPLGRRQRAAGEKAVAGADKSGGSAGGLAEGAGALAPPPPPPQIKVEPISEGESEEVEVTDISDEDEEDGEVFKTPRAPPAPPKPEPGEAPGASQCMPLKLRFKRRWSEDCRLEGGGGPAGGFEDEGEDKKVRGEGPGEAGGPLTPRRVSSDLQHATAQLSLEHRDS
# Method in brief: as §1
# ETV3L = target: T7, ETV3L (Homo sapiens, UniProt Q6ZN32 1-361); conditions: protein: recombinant; tags: N-terminal GST; dsDNA, one strand shown
# T7 sequence: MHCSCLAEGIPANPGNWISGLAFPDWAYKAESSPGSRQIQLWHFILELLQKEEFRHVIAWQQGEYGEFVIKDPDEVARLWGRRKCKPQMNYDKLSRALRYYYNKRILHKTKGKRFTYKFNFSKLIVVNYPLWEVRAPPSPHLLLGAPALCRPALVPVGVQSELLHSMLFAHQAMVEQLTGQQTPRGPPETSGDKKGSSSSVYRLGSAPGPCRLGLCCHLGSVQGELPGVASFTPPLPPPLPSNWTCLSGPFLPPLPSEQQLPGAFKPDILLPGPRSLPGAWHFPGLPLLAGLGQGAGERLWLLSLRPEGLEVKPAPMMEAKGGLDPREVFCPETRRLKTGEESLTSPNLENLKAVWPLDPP
# Method in brief: as §1
# ETS2 = target: T8, ETS2 (Homo sapiens, UniProt P15036 1-469); conditions: protein: recombinant; tags: N-terminal GST; dsDNA, one strand shown
# T8 sequence: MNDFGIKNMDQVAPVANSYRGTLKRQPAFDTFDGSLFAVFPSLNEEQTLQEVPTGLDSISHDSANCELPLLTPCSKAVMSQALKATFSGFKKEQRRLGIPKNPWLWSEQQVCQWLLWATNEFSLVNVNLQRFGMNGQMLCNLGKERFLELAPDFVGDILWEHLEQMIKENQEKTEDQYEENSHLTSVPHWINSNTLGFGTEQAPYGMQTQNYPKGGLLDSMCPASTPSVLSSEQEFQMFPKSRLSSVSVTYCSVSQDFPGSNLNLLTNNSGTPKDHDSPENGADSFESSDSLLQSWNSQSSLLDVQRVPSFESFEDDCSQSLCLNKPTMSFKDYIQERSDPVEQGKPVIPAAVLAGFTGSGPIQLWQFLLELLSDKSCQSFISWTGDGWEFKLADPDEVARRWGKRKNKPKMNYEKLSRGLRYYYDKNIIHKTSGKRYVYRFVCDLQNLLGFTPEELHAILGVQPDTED
# Method in brief: as §1
# SPDEF = target: T9, SPDEF (Homo sapiens, UniProt O95238 1-335); conditions: protein: recombinant; tags: N-terminal GST; dsDNA, one strand shown
# T9 sequence: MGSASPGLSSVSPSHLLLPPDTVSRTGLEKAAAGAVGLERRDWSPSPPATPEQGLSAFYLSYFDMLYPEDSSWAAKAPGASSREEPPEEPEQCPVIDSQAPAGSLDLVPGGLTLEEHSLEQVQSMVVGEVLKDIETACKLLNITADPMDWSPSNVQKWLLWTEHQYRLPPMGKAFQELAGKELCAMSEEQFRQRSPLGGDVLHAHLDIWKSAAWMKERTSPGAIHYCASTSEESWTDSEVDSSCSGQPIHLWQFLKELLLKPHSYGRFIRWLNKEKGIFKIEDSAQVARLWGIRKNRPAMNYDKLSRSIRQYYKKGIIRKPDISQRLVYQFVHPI
# Method in brief: as §1
# ETV7 = target: T10, ETV7 (Homo sapiens, UniProt Q9Y603 1-341); conditions: protein: recombinant; tags: N-terminal GST; dsDNA, one strand shown
# T10 sequence: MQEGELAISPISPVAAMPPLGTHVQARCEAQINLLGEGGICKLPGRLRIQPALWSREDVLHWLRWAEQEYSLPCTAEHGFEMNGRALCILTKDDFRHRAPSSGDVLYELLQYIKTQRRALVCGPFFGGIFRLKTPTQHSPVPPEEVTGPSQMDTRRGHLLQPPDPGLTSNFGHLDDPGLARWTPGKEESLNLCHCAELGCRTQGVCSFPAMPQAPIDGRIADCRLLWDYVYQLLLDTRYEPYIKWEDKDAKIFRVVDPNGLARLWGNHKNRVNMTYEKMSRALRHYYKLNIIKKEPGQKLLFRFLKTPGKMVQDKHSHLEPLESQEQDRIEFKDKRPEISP
# Method in brief: as §1
# ELF5 = target: T11, ELF5 (Homo sapiens, UniProt Q9UKW6-2 1-255); conditions: protein: recombinant; tags: N-terminal GST; dsDNA, one strand shown
# T11 sequence: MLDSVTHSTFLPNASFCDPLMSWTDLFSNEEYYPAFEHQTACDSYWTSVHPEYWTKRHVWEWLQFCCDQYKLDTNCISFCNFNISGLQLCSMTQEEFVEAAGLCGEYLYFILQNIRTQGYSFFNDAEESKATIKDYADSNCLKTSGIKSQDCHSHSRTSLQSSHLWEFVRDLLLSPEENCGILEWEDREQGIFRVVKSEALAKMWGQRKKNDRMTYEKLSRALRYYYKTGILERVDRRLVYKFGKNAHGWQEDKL
# Method in brief: as §1
# ETV3 = target: T12, ETV3 (Homo sapiens, UniProt P41162-2 1-143); conditions: protein: recombinant; tags: N-terminal GST; dsDNA, one strand shown
# T12 sequence: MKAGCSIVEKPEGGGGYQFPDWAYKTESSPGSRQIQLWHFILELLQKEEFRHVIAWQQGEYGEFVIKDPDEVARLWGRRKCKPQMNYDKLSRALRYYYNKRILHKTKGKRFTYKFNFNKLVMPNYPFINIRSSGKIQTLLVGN
# Method in brief: as §1
# ETV6 = ETV6 (Homo sapiens, UniProt P41212 1-452); conditions: protein: recombinant; tags: N-terminal GST; dsDNA, one strand shown
# ETV6, sequence (P41212 whole entry): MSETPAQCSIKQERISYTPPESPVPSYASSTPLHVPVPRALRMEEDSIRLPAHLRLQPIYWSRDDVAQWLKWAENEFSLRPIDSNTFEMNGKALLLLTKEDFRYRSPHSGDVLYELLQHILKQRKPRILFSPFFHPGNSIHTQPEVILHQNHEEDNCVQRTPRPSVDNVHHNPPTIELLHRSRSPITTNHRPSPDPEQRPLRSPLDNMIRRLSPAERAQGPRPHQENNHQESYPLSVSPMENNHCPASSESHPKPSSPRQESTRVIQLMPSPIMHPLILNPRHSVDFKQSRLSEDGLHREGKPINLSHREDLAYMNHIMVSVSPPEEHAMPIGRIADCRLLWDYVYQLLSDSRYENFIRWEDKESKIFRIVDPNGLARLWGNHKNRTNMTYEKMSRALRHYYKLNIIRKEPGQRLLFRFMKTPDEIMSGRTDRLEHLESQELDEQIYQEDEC
# Method in brief: as §1
sequence,measurement,setting,value
AACATG,binding signal,FEV,"1.1 fold enrichment (6-mer frequency, TF over GST control)"
same,binding signal,ETV5,"1.23 fold enrichment (6-mer frequency, TF over GST control)"
same,binding signal,HSF1,"1.1 fold enrichment (6-mer frequency, TF over GST control)"
same,binding signal,SPIC,"1.28 fold enrichment (6-mer frequency, TF over GST control)"
same,binding signal,ELF4,"1.23 fold enrichment (6-mer frequency, TF over GST control)"
same,binding signal,ELK4,"1.25 fold enrichment (6-mer frequency, TF over GST control)"
same,binding signal,ETV2,"1.19 fold enrichment (6-mer frequency, TF over GST control)"
same,binding signal,ELF3,"1.26 fold enrichment (6-mer frequency, TF over GST control)"
same,binding signal,ETV1,"1.13 fold enrichment (6-mer frequency, TF over GST control)"
same,binding signal,ERF,"1.21 fold enrichment (6-mer frequency, TF over GST control)"
same,binding signal,ETV3L,"1.17 fold enrichment (6-mer frequency, TF over GST control)"
same,binding signal,ETS2,"1.14 fold enrichment (6-mer frequency, TF over GST control)"
same,binding signal,SPDEF,"1.11 fold enrichment (6-mer frequency, TF over GST control)"
same,binding signal,ETV7,"1.05 fold enrichment (6-mer frequency, TF over GST control)"
same,binding signal,ELF5,"1.15 fold enrichment (6-mer frequency, TF over GST control)"
same,binding signal,ETV3,"1.11 fold enrichment (6-mer frequency, TF over GST control)"
same,binding signal,ETV6,"1.25 fold enrichment (6-mer frequency, TF over GST control)"
